The values below come from ChEMBL document CHEMBL3988442, “University of Dundee, Small-Polar-MMV Screening Library” (2021).

What all share (design): scale not given: direction of the effect not stated beside the values
Assay [1] has as its target Protein translocase subunit SecA (Escherichia coli (strain K12)) (UniProt P10408). As to the kind of experiment: Assay to Identify E. coli SecA ATPase Inhibitors. The format is functional. As to conditions: 30 µM.
Assay [2] concerns the target T1, Ubiquitin-activating enzyme e1, putative (Leishmania donovani (strain BPK282A1)) (UniProt E9BSI1).
T1 sequence (whole entry): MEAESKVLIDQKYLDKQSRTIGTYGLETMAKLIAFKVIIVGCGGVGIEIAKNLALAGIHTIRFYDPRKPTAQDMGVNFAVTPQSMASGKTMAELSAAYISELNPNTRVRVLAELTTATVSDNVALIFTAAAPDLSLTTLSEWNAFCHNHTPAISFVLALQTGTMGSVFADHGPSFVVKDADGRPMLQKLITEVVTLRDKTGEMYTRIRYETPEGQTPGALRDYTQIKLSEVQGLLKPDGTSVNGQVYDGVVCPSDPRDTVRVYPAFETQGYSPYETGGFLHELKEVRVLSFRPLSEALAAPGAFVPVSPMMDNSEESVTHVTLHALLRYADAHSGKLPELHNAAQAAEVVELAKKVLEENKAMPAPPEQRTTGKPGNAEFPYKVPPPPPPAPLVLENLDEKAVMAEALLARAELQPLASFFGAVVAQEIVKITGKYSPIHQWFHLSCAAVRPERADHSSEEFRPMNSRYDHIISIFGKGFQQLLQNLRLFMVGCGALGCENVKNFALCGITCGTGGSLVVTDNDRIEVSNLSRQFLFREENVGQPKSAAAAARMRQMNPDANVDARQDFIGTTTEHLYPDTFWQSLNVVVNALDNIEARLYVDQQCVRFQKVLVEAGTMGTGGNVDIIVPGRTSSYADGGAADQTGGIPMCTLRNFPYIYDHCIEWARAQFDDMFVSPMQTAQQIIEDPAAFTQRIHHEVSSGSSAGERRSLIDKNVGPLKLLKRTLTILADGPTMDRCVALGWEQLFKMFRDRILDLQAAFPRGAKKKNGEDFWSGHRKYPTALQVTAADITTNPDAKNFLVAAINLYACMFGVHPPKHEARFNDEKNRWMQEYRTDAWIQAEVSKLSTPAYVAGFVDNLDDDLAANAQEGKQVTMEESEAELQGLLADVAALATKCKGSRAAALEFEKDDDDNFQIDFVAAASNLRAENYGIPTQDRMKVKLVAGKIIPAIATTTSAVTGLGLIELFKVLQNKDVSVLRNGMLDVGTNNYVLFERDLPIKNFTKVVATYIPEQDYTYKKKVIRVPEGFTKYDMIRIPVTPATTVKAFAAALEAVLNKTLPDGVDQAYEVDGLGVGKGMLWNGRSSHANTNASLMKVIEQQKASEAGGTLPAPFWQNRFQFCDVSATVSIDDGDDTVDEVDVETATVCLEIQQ
As to the kind of experiment: Leishmania donovani Ubiquitin Activating Enzyme (LdE1). The assay is classed as functional. As to conditions: 30 µM.

Assay [3] addresses AMP-activated protein kinase, AMPK (Homo sapiens) (UniProt P54646+O43741+P54619+Q9UGJ0+Q9Y478+Q13131+Q9UGI9). As to the kind of experiment: AMP-dependent Kinase enzyme assay. An in vitro enzyme assay that detects ADP turnover that is directly proportional to AMPK activity. This uses naive AMPK that is activated during the assay with MK-8722. The format is functional. As to conditions: 30 µM.

Assay [4] has as its target Sialic acid-binding Ig-like lectin 9 (Homo sapiens) (UniProt Q9Y336). As to the kind of experiment: Hs-Siglec9 ALPHAscreen SOP 20170721. As to conditions: 10 µM. Background: In Alpha technology, singlet oxygen from a donor bead excites a nearby acceptor bead.
The subject of a further assay is Trypanosoma cruzi. As to the kind of experiment: Trypanosoma cruzi phosphomannomutase and mannose-1-phosphate guanylyltransferase assay. The assay is classed as functional. As to conditions: 10 µM.
The target in assay [5] is T2, Arginase-2, mitochondrial (Homo sapiens) (UniProt P78540).
T2 sequence (whole entry): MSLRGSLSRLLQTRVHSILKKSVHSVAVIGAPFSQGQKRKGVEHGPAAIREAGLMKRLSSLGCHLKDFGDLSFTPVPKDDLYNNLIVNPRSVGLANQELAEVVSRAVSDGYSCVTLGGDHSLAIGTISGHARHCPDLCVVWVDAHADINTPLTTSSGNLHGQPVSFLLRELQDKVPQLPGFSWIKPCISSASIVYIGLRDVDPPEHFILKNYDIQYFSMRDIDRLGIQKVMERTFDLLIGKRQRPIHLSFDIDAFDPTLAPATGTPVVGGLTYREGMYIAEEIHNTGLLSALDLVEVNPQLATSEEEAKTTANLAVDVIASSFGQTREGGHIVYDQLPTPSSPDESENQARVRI
As to the kind of experiment: in vitro enzyme assay to detect the production of urea directly proportional to the activity of Arginase II. Further: in the data most compounds retested in dose-response had high values. The format is functional. Conditions: 33.3 µM.

For assay [6], the target named is T3, Proteasome subunit beta (Trypanosoma cruzi) (UniProt O96673).
T3 sequence (whole entry): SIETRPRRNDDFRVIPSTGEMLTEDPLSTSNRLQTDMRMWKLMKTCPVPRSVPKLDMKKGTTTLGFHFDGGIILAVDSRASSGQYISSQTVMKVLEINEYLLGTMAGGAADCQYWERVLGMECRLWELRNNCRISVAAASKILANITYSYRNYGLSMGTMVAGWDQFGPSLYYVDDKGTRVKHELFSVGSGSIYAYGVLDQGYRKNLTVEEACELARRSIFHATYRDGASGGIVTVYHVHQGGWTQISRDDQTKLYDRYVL
As to the kind of experiment: Trypanosoma cruzi proteasome chymotrypsin-like activity (TcProtChymo) assay. Further: in the data most compounds retested in dose-response had high values. The format is functional. Conditions: 9.37 µM.

A further assay is filed under the species Homo sapiens. As to the kind of experiment: To identify inhibition of the IFN signalling (Jak-Stat) pathway via expression of an eGFP reporter gene under the control of an IFN-stimulated response element (ISRE) containing MxA promoter. The assay is classed as functional. As to conditions: 30 µM. On the technique in general: In a reporter assay the amount or activity of a reporter protein is the signal.

The target in assay [7] is T4, Tyrosyl-tRNA synthetase, putative (Trypanosoma cruzi (strain CL Brener)) (UniProt Q4DSP6).
T4 sequence (whole entry): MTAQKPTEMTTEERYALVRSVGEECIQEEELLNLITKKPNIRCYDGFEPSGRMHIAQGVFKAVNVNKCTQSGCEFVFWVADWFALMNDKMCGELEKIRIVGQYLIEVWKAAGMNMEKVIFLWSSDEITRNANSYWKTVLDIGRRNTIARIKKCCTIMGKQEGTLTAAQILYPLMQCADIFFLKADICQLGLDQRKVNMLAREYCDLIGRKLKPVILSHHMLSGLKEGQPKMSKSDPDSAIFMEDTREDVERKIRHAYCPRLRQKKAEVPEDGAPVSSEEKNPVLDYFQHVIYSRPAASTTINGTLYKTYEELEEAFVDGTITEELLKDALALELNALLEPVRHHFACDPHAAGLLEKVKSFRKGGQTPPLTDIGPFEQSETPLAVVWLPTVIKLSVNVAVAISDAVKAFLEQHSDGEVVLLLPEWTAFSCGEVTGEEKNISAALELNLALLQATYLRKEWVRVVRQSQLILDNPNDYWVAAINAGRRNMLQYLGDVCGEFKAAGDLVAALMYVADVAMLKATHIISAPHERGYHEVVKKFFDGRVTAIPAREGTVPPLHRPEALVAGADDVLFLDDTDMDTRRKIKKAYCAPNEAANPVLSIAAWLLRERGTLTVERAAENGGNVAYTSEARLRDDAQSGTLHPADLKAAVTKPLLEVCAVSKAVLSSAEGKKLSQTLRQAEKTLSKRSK
As to the kind of experiment: Trypanosoma cruzi tyrosyl tRNA synthetase (TcYRS) _High Tyrosine SOP. Further: in the data most compounds retested in dose-response had high values. The assay is classed as functional. As to conditions: 30 µM.

In assay [8] the target is T4, Tyrosyl-tRNA synthetase, putative (Trypanosoma cruzi (strain CL Brener)). As to the kind of experiment: Trypanosoma cruzi tyrosyl tRNA synthetase (TcYRS) SOP. The format is functional. As to conditions: 30 µM.
Assay [9] deals with Chromo domain-containing protein 1 (Saccharomyces cerevisiae (strain ATCC 204508 / S288c) (Baker's yeast)) (UniProt P32657). As to the kind of experiment: ScCHD-1 Enzyme Inhibition Assay. Further: in the data most compounds retested in dose-response had high values. The format is functional. Conditions: 30 µM.
Chromo domain-containing protein 1 (Saccharomyces cerevisiae (strain ATCC 204508 / S288c) (Baker's yeast)), sequence (P32657 whole entry, the tested form may be a part): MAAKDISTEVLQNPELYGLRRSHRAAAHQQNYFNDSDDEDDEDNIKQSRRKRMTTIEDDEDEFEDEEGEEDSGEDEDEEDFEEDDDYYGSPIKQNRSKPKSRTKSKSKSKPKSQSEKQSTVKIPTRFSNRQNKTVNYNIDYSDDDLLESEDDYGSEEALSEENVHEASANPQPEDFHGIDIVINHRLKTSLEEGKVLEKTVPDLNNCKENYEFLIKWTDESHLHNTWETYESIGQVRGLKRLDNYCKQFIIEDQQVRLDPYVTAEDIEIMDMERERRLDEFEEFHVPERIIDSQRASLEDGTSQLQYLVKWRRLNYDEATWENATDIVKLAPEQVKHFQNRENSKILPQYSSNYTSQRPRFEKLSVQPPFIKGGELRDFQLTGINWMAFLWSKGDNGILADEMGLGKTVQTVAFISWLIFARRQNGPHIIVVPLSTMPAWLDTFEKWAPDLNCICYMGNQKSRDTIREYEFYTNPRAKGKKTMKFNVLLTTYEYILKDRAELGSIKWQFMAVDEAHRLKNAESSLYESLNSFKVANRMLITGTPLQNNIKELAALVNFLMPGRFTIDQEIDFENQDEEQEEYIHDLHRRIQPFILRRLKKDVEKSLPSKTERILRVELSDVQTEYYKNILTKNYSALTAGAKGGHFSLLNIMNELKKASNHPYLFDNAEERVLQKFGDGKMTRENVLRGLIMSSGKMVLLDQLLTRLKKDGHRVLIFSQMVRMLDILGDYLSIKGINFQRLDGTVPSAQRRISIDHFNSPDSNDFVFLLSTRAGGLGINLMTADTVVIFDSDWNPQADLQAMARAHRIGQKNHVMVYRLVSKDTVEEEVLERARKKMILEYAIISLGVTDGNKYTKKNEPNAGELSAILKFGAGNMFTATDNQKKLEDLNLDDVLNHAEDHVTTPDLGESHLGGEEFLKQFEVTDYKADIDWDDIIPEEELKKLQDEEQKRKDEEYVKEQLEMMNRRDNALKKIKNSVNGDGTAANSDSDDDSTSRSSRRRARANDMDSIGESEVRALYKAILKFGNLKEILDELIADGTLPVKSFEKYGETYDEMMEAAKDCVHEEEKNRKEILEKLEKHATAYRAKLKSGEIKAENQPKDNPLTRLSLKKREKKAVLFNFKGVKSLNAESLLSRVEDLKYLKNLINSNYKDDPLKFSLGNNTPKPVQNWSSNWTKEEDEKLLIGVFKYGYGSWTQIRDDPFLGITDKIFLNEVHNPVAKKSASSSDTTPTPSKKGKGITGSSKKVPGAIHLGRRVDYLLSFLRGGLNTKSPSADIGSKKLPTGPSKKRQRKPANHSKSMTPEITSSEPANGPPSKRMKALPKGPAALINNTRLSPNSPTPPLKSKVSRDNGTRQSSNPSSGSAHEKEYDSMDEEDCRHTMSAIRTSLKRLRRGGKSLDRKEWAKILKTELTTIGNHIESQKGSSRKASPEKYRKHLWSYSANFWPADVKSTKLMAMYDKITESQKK

Each structure is given as a SMILES string. For part of these data: Measured potencies and affinities stand elsewhere.

Sialic acid-binding Ig-like lectin 9 (Homo sapiens), sequence (Q9Y336 whole entry): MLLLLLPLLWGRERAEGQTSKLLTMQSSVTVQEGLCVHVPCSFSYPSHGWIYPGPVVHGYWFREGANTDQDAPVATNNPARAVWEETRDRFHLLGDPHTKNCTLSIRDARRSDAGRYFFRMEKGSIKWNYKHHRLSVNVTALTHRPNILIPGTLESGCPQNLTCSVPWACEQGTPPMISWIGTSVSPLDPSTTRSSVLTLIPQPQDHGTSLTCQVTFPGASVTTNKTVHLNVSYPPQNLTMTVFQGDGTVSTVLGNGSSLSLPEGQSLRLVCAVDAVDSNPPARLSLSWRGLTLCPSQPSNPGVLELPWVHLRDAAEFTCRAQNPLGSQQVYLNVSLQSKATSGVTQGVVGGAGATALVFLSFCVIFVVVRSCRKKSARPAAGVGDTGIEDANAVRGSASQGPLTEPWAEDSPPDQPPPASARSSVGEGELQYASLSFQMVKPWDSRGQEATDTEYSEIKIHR
Protein translocase subunit SecA (Escherichia coli (strain K12)), sequence (P10408 whole entry): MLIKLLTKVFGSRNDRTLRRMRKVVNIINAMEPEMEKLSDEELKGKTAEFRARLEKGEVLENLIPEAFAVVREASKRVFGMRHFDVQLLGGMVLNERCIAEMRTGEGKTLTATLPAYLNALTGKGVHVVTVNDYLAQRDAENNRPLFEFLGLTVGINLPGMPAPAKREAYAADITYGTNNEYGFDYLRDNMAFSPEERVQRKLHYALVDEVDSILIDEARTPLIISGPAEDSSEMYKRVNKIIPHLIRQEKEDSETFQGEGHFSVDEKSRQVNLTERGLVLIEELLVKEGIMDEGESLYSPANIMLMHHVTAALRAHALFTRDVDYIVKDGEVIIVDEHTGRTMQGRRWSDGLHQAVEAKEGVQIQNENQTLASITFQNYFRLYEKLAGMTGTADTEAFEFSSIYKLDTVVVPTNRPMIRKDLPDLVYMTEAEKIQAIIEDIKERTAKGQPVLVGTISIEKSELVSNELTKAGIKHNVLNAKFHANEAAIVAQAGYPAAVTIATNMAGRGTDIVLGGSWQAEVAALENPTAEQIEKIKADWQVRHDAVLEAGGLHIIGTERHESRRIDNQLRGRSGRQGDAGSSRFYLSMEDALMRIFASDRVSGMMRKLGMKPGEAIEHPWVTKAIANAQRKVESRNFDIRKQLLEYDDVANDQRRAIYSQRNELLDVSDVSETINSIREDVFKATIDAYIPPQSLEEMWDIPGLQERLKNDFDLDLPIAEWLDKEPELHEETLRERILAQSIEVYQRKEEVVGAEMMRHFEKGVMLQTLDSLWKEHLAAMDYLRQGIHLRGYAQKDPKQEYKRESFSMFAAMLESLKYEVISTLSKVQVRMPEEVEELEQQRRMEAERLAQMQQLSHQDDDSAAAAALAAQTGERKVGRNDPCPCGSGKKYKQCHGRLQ

As to `CCC(=O)N1CCN(Cc2cc(-c3ccncc3)nn2C)CC1`, the Percent Effect in [1] is -5.35%; in assay [2] it was -6.76%; in [3], 12.8%; in assay [4] it was 5.24%; in the assay with Trypanosoma cruzi, -3.56%; in assay [5], -1.62%. Also, the Percent Effect in [6] was 5.77%; in the assay listed under Homo sapiens, -3.21%; in assay [7], 4.3%; in assay [8], -1.3%; in assay [9] it was -2.41%.

In the case of `O=C1[C@@H]2CCN(Cc3ccoc3)C[C@@H]2OCCN1Cc1cccnc1`, the Percent Effect is -4.73% in assay [1]; 13.3% in assay [2]; 6.25% in assay [3]; 5.81% in assay [4]; -2.76% in the assay on Trypanosoma cruzi; -0.699% in assay [5]. In addition, the Percent Effect in assay [6] was 11.4%; in the assay listed under Homo sapiens, -11.6%; in assay [7], 4.25%; in assay [8], 1.28%; in [9], 1.76%.

Take `CC(C)NC(=O)COc1nc(C(C)C)no1`: the Percent Effect is -4.66% in assay [1]; -2.7% in assay [2]; -12.4% in assay [3]; 41.5% in [4]; 9.07% in the assay with Trypanosoma cruzi; 16.2% in [5]. The Percent Effect in [6] is 4.48%; in the assay filed under Homo sapiens, 6.57%; in assay [7], -0.529%; in assay [8] it was 9.76%; in assay [9], -4.43%.

In the case of `COc1cccc(COCC(=O)N2CCCC(c3nncn3C)C2)c1` (centres undefined), the Percent Effect in [1] is -4.98%; in [2], 13.5%; in [3], -6.54%; in assay [4], 18.4%; with Trypanosoma cruzi it was 3.11%; in [5], -6.81%. Also, the Percent Effect is 0.721% in [6]; 13.5% in the assay listed under Homo sapiens; 4.43% in assay [7]; 16.1% in [8]; -11.8% in assay [9].

On to `c1ncn(CC2CCCCN2Cc2noc(C3CC3)n2)n1` (centres undefined), for which the Percent Effect in assay [1] is -0.132%; in assay [2], 15.8%; in [3], 0.834%; in [4], 1.81%; with Trypanosoma cruzi it was -1.69%; in assay [5], -1.92%. Besides, the Percent Effect in assay [6] is 16.4%; in the assay filed under Homo sapiens it was 6.6%; in assay [7], 3.43%; in [8], 21.9%; in [9], -12.9%.

`COc1cccc(CN2CCCCCC2c2cccc(C)c2)c1O` (centres undefined): the Percent Effect in [1] is -3.46%; in assay [2], -2.6%; in assay [3], 18.9%; in assay [4] it was -5.45%; in the assay on Trypanosoma cruzi, -3.25%; in [5] it was -3.23%. For the same molecule, the Percent Effect in assay [6] is 24%; in the assay filed under Homo sapiens it was 21.6%; in assay [7] it was -5.29%; in [8], -3.85%; in [9], -9.17%.

`COc1ncccc1C(=O)Nc1nc2c(s1)CN(S(=O)(=O)C1CC1)CC2`: the Percent Effect is -8.71% in [1]; 0% in assay [2]; 25.5% in assay [3]; -2.45% in [4]; -4.9% with Trypanosoma cruzi; 1.82% in assay [5]. The Percent Effect in [6] amounted to 29.8%; in the assay listed under Homo sapiens it was 21.4%; in assay [7] it was 3.23%; in assay [8], 5%; in assay [9], 102%.

Consider `Cc1cc(C)n(CC2CCCN2C(=O)CCc2cscn2)n1` (centres undefined), for which the Percent Effect in [1] is -2.42%; in assay [2], -5.26%; in assay [3] it was 7.92%; in [4], -2.27%; in the assay with Trypanosoma cruzi, 8.08%; in assay [5] it was 1.92%. Moreover, the Percent Effect in assay [6] is -4.51%; in the assay filed under Homo sapiens, -4.45%; in [7], -0.49%; in assay [8], 0%; in assay [9], 1.57%.

For `CCc1nc(C2CCCN2CC(=O)Nc2sc(C)c(C)c2C)no1` (centres undefined), the Percent Effect in [1] is -2.85%; in assay [2] it was -5.2%; in assay [3], 3.9%; in assay [4], 11.2%; in the assay with Trypanosoma cruzi it was 1.69%; in [5], -1.42%. Also, the Percent Effect in [6] is -8.11%; in the assay listed under Homo sapiens, 11.2%; in [7] it was 13.6%; in assay [8], 14.6%; in assay [9] it was -1.21%.
